# Data from the supplement of paper PMC6555819.
# What was measured:
# Assay in all cases: PBM binding z-score (relative to random genomic background probes); higher = stronger binding; sequences stand for … in GC…GCGATTGACAGCGTAGAATGAAGG
# [1] = tested on: PPARg:RXRa DBDmut IVT, anti-RXR (DBD mutation: RXRa K156A/R161A, NR concentration 270 nM, RXRa partner concentration 90 nM)
# In short: (§1)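 Regression normalization was applied to scanned fluorescence from custom Agilent 4×180K protein-binding microarrays. Before scanning, arrays were incubated 1 h with ligand-free nuclear receptor dimers, and binding was detected with antibodies against each partner (one per run). Binding z-scores use the random background probes as reference.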
# [2] = tested on: PPARg:RXRa IVT, anti-PPARg (NR concentration 270 nM, RXRa partner concentration 90 nM)
# In short: as §1
# [3] = tested on: PPARg DBDmut:RXRa IVT, anti-PPARg (DBD mutation: PPARg1 K132A/R137A, NR concentration 270 nM, RXRa partner concentration 90 nM)
# In short: as §1
# [4] = tested on: PPARg DBDmut IVT, anti-PPARg (DBD mutation: PPARg1 K132A/R137A, NR concentration 270 nM)
# In short: as §1
# [5] = tested on: PPARg homodimer (NR concentration 180 nM)
# In short: as §1
# [6] = tested on: PXR:RXRa (NR concentration 270 nM, RXRa partner concentration 90 nM)
# In short: as §1
# [7] = tested on: PXR homodimer (NR concentration 270 nM)
# In short: as §1
# [8] = tested on: RARa:RXR (NR concentration 270 nM, RXRa partner concentration 90 nM)
# In short: as §1
# [9] = tested on: RARa homodimer (NR concentration 270 nM)
# In short: as §1
# [10] = tested on: RARb homodimer (NR concentration 270 nM)
# In short: as §1
# [11] = tested on: RARg:RXRa (NR concentration 270 nM, RXRa partner concentration 90 nM)
# In short: as §1
# [12] = tested on: RARg homodimer (NR concentration 270 nM)
# In short: as §1
# [13] = tested on: RXRa DBDmut IVT, anti-RXR (DBD mutation: RXRa K156A/R161A, NR concentration 90 nM)
# In short: as §1
# [14] = tested on: RXRa homodimer (NR concentration 180 nM)
# In short: as §1
# [15] = tested on: THRa homodimer (NR concentration 90 nM)
# In short: as §1
# [16] = tested on: VDR homodimer (NR concentration 270 nM)
# In short: as §1
# [17] = tested on: RARb:RXRa (NR concentration 270 nM, RXRa partner concentration 90 nM)
# In short: as §1
# [18] = tested on: THRa:RXRa (NR concentration 90 nM, RXRa partner concentration 90 nM)
# In short: as §1
# [19] = tested on: VDR:RXRa (NR concentration 270 nM, RXRa partner concentration 90 nM)
# In short: as §1
Sequence,PBM binding z-score [1],PBM binding z-score [2],PBM binding z-score [3],PBM binding z-score [4],PBM binding z-score [5],PBM binding z-score [6],PBM binding z-score [7],PBM binding z-score [8],PBM binding z-score [9],PBM binding z-score [10],PBM binding z-score [11],PBM binding z-score [12],PBM binding z-score [13],PBM binding z-score [14],PBM binding z-score [15],PBM binding z-score [16],PBM binding z-score [17],PBM binding z-score [18],PBM binding z-score [19]
CAACCTAGGTCACGAAAGGTCAAAGTCGAATGAC,5.05,6.58,1.6,1.91,4.46,7.28,2.49,6.93,1.71,6.02,7.91,8.53,2.31,8.43,2.77,3.44,,,
ATATGGAGGTTAAGGGTCATTCAGGTTGGTTCGC,3.59,5.42,3.41,2.22,4.57,6.14,3.95,,3.41,4.46,5.75,4.13,2.5,7.76,2.38,5.63,3.97,3.96,
GGAACGAGGGCAAAGGTGATAGCATCTGTCGACG,5.67,5.29,0.379,0.895,1.42,1.9,0.114,,0.0137,1.66,3.02,1.95,2.07,3.31,-0.159,1.02,2.72,1.85,1.92
CCAGAAAGGTGAAAGGTAACTCAGTCTGGTACGC,4.19,4.68,0.791,0.428,1.51,2.26,0.172,,0.674,1.92,3.17,2.13,0.365,4.27,0.107,0.0179,3.3,1.94,
TAGCCTAGGTCATGGGCCAGTTTACCACGCGAAC,1.76,3.27,-0.261,-0.602,1.68,2.12,-0.368,,-0.379,3.04,4.68,4.8,0.567,4,1.42,0.669,3.82,3.22,
CGTCCAAGGTCAAAGGTCAGTAAAGAGATGACGG,4.06,5.78,0.533,0.691,4.4,7.16,1.34,,4.03,5.42,8.65,8.13,3.88,10.4,2.37,3.52,5.99,4.82,
CGTCCAAGGTCAAGCTCAGTGAAAGAGACTCGAA,3.71,3.76,0.736,0.448,3.54,3.92,0.3,,0.572,3.96,6.43,6.63,3.51,6.22,2.32,2.03,5.27,3.76,
TCTTGTAGATCAAAGGTTAAGACAGCCGAAGCCT,2.1,3.94,1.03,0.9,1.28,2.12,-0.0752,,0.276,1.45,1.94,1.05,0.925,3.08,-0.0838,0.141,1.91,1.24,1.68
CGTCCAAGGTCATAGGAGGTCACTGAAGACAGAT,3.85,5.27,1.24,1.12,5.21,7.29,6.78,,3.25,5.4,7.13,7.45,4.05,7.22,3.68,5.28,5.39,5.37,
CAAACTAGGTCAAAGGTCAAAGTTGAGCCAACCA,8.56,9.49,2.5,3.77,3.75,7.31,1.83,,2.12,5.46,9.07,7.7,3.35,10.5,1.92,3.15,5.96,4.95,
AGTCAAAGGTCACTAGGTAACGTAAGATTCAGCT,5.65,7.5,1.54,0.924,4.05,4.94,1.04,5.94,2.79,5.03,,8.53,2.94,,0.996,2.14,,3.99,5.23
CCTAGCAGGCCAATCGGGGTCACTCAAGGCTTGA,2.04,3.14,-0.484,-1.21,3.42,6.01,1.7,6.08,0.0938,3.66,4.43,3.43,1.12,6.01,2.35,4,,,5.36
CGTCCAAGGTCAAGGTCACTGAAAGAGACTCGAA,3.94,5.37,1.81,0.436,3.85,5.68,1.6,6.16,1.64,5.6,,8.3,3.73,,4.35,4.03,,,5.49
ATCCAAAGGTCGAGGTGAGTATAGAGAAAGGGAA,0.646,2.87,1.42,1.42,1.71,2.84,0.536,,1.18,3.21,4.69,4.83,1.19,5.1,1.07,1.09,4.43,3.07,3.05
CGTCAAAGTTCAACTAAGGTAACTTAAAGCACGC,0.256,2.36,0.726,1.28,3.17,5.71,4.62,,1.76,4.27,5.75,6.52,4.71,4.83,1.52,4.08,5.39,5.38,4.76
TAGCCTAGGTCACGGGCCAGTATACCACGCGAAC,2.44,5.21,0.69,0.437,1.4,2.28,-0.694,,0.351,3.83,5.12,5.43,0.27,4.73,1.84,0.425,4.59,3.83,2.94
TTACAAAGGTGAAAGGTCGTTGATGCACGCCTTG,3.36,5.57,1.51,1.12,2.94,5.11,0.77,,0.833,3.48,5.85,3.31,1.05,7.68,0.398,1.64,4.25,3.11,4.35

Sequence,PBM binding z-score [1],PBM binding z-score [2],PBM binding z-score [3],PBM binding z-score [4],PBM binding z-score [5],PBM binding z-score [6],PBM binding z-score [7],PBM binding z-score [8],PBM binding z-score [9],PBM binding z-score [10],PBM binding z-score [11],PBM binding z-score [12],PBM binding z-score [13],PBM binding z-score [14],PBM binding z-score [15],PBM binding z-score [16],PBM binding z-score [17],PBM binding z-score [18],PBM binding z-score [19]
TTACAAAGGTGAGCTGAGGTCGTTGATCCAACTC,1.9,2.58,0.303,-0.224,1.41,6.04,0.268,,-0.325,2.56,2.97,2.69,0.365,2.51,1.73,2.57,3.23,4.84,
ACTTACGGGTCAACGACGTTATAGCACGCGTATA,3.06,3.74,1.35,0.774,1.67,3.19,-0.178,,0.684,2.87,5.07,4.51,1.59,5.19,0.369,0.841,4.07,2.68,
CGTCCAAGGTCACAGGAGGTCAGTGAAGACAGAT,4.02,5.26,0.184,-0.411,4.98,6.88,3.92,6.48,2.32,5.53,,8.33,3.73,,3.66,4.32,,5.28,
CCTAGTTGGCCAAGGTCACACACGCTATAGGTAC,1.76,2.66,0.582,0.0264,2.66,3.85,1.93,,1.5,4.08,4.16,4.16,2.02,4.27,3.61,3.38,3.8,3.96,
AATACAGGGTCACTAGGCCCGAGTAGGTACGAAT,2.32,4.28,2.04,0.859,1.77,2.94,0.0617,,0.416,2.85,5.05,4.72,2.31,5.31,0.859,2.26,4.14,3.09,
CGTCCAAGGTCAATGCAAGGTCAGTGAAAGCATT,3.53,4.28,0.246,0.606,5.89,6.14,2.19,6.91,2.02,5.5,,7.06,3.92,6.02,4.02,3.85,,,6.14
CACACTAGGTCAAGAGGTCAAAGTCCGCTTCCCG,7.22,7.67,2.76,1.84,7.46,6.33,3.75,,3.81,5.71,8.04,7.49,3.09,8.05,3.03,4.78,5.28,4.5,6.08
CGTCCAAGGTCAATGTTAGGTCAGTGAAAGCATT,2.85,3.43,-0.0958,-0.256,3.57,4.77,1.6,5.78,1.18,5.33,7.45,6.89,3.6,5.27,3.81,2.78,,,
AGTCAAAGGTCAGGACGAGGTAACGTAAAGCACG,3.25,5.65,0.687,0.49,4.08,4.9,0.639,5.78,2.25,4.82,,7.93,1.32,7.47,2.11,0.891,,,4.83
GCTTACGGGTCAAAGGTTATAGTATGAATAGAAT,4.49,5.45,1.28,1.07,1.98,6.29,0.804,,0.757,3.5,6.8,4.72,2.7,9.39,0.429,1.88,4.25,3.99,5.76
CCTGCTAGGTCAAGGGTCAGCTAAAGCAGCTCGC,4.08,5.78,0.536,-0.955,2.95,4.65,0.026,,0.368,4.91,6.68,6.43,1.48,7.49,1.24,1.03,4.96,3.95,4.17
CGAACTAAGTCATTGACAGGACAGTGAATAGTAA,0.976,0.473,-0.569,0.367,-0.739,-0.093,-0.313,0.0796,0.472,-0.122,,0.434,0.322,-0.0903,-0.56,-0.385,,0.19,
CTCGAAAGGTCAGTTGAGGTGAGTATACGGATAA,2.81,3.53,0.544,1.62,5.81,5.79,0.639,5.08,3.41,4.91,6.7,7.89,2.56,5.93,1.63,1.63,,,
CAATCTAGGTCACGAAAGGTCAAAGTCGAATGAC,8.53,9.13,5.67,4,6.67,7.2,3.37,,4.3,5.85,8.09,8.64,2.58,8.63,3.08,3.66,5.76,5.02,
CGAACTAAGTCATCCAGGACAGTGAATACATTGA,1.12,0.862,0.763,1.05,0.291,-0.153,-0.248,0.371,0.476,0.33,,0.549,0.248,0.264,1.1,0.0279,,1.55,
CGTCCAAGGTCAAAGGTCAGGGAAGAGATGACGG,3.65,6.24,1.42,0.451,3.19,7,1.61,8.27,2.57,5.58,9.1,8.2,3.54,10.4,2.92,3.13,,,
